Consider 14 compounds from PubChem BioAssay AID743157 (Broad Institute, 2013).

The structures appear in SMILES notation. Values without a mark were called inactive. Active and inactive are the calls of the source.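 How the source made its calls: active means cell killing, with a fitted active concentration at or below twice the top valid dose tested; inconclusive means flat fit with 30 to 70 percent signal loss, or poor fit; inactive means effect in the rising direction, plus the rest.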

This assay can be described thus: A549 cell cytotoxicity, dose response, cytotoxicity control, CellTiter-Glo luminescence, dry powder, set 4 (AID 743157). The note with it: A549 viability, CellTiter-Glo ATP luminescence, 72 h; series mostly up to 50 µM.
Consider `Cc1c(C(=O)O)sc2nc(/C=C/c3ccncc3)[nH]c(=O)c12`, for which the result was inactive.

As to `Cc1c(C(=O)O)sc2nc(/C=C/c3ccc(O)cn3)[nH]c(=O)c12`, the activity change, negative = cytotoxicity is 4.16% [at 1.2 µM].

In the case of `Cc1c(C(=O)O)sc2nc(/C=C/C3CC3)[nH]c(=O)c12`, the compound was classed as inactive.

As to `Cc1c(C(=O)O)sc2nc(/C=C/c3cccc(N4CCNCC4)c3)[nH]c(=O)c12`, the result was inactive.

With `Cc1c(C(=O)O)sc2nc(/C=C/c3ccc4ccccc4c3)[nH]c(=O)c12`, the result was inactive.

On to `Cc1c(C(=O)O)sc2nc(/C=C/c3cccc(=O)[nH]3)[nH]c(=O)c12`, for which the result was inactive.

For the compound `Cc1c(C(=O)O)sc2nc(/C=C/c3cccc(N4CCOCC4)n3)[nH]c(=O)c12`, the call was inactive.

Consider `Cc1c(C(=O)O)sc2nc(/C=C/c3cccc(C(=O)O)c3)[nH]c(=O)c12`, for which the result was inactive.

On to `Cc1c(C(=O)O)sc2nc(/C=C/c3cccc(C(F)(F)F)c3)[nH]c(=O)c12`, for which the outcome was inactive.

For the compound `Cc1c(C(=O)O)sc2nc(/C=C/c3cccnc3N)[nH]c(=O)c12`, the activity change, negative = cytotoxicity was -7.98% [at 12 µM].

Regarding `Cc1c(C(=O)O)sc2nc(/C=C/c3ccccn3)[nH]c(=O)c12`, the outcome was inactive.

As for `Cc1c(C(=O)O)sc2nc(/C=C/c3cccc(F)c3)[nH]c(=O)c12`, the call was inactive.

Turning to `Cc1c(C(=O)O)sc2nc(CCc3cccc(O)c3)[nH]c(=O)c12`, the compound was classed as inactive.

As to `Cc1c(C(=O)O)sc2nc(/C=C/c3cnc4ccccc4c3)[nH]c(=O)c12`, the result was inactive.
